# Compound activity: PubChem, National Center for Advancing Translational Sciences (NCATS)
# Vaccinia Venus – qHTS for Stage-Specific Inhibitors of Vaccinia Orthopoxvirus: Venus Reporter Primary qHTS; Vaccinia virus Venus reporter expression, fluorescence; 0.46% of 330,000 active; Potency, µM (doses to about 36.5 µM), most hits filed as inhibitors; calls by dose curve; tested in A549 cells; note: nearly all actives have a fitted effect of over 30% in size
# HCMV antiviral – qHTS Assay for inhibitors of the human cytomegalovirus (HCMV); HFF cells, HCMV-luciferase reporter, 72 h; active compounds read low; activity change, negative = inhibition, % at 57.5 µM; 4.5% of 410,000 active; AID 1259415, 2018; in the data active = activity change below about -60%; inconclusive = no clear call, values can overlap the other calls; inactive = above about -39%
#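 Luciferase read-out from HCMV-luciferase-infected HFFs (MOI 1 PFU/cell) 72 h post infection at 37C; compounds added after 16 h cell attachment; activity normalized between buffer-only basal and Salinomycin (10uM) inhibitor controls.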
# VACV mCherry inh – qHTS for Stage-Specific Inhibitors of Vaccinia Orthopoxvirus: mCherry Reporter Primary qHTS | Vaccinia virus mCherry reporter infection, fluorescence | Potency, µM (highest dose often 36.5 µM), most hits filed as inhibitors | 0.63% of 310,000 active; calls by dose curve; tested in A549 cells; note: nearly all actives have a fitted effect of over 35% in size
# FMDV antiviral – High Throughput Screening for Foot and Mouth Disease Virus Antivirals. FMDV antiviral cell-based qHTS. Potency, µM (series often up to 57.9 µM), hits mostly inhibitors. 1.2% of 410,000 active; calls by dose curve; tested in HEK293T cells; note: read-out not given here; nearly all actives have a fitted effect of over 45% in size
# MARV entry inh – qHTS for inhibitors of binding or entry into cells for Marburg Virus | Marburg virus pseudotyped entry inhibition, cell reporter | Potency, µM (highest dose often 37.8 µM), actives largely listed as inhibitors | 1.8% of 300,000 active; calls by dose curve; tested in HEK293 cells
# Lassa entry inh – qHTS for Inhibitors of binding or entry into cells for Lassa Virus; Lassa virus pseudotype entry inhibition, cell reporter; Potency, µM (highest dose often 37.9 µM), actives largely listed as inhibitors; 1.2% of 300,000 active; AID 540256, 2011; calls by dose curve; tested in HEK293 cells; note: nearly all actives have a fitted effect of over 50% in size
# Numbers stand for hits; 0 = inactive; ? = inconclusive; - = no result given. Sampled rows, rich in hits. Any-hit rate of the full collection: about 6.5%.
SMILES,Vaccinia Venus,HCMV antiviral,VACV mCherry inh,FMDV antiviral,MARV entry inh,Lassa entry inh
CCOC(=O)N1CCN(c2nc(-c3ccco3)cc(C(F)(F)F)n2)CC1,0,-61.7,0,?,0,0
COc1cccc(C(=O)N2CCCCC2CCN2CCCCC2)c1 (configuration not stated),0,0,0,0,0,0
Cc1cc(C)n2nc(/C(C#N)=C/c3ccccn3)c(C#N)c2n1,0,0,?,?,?,10µM
COC(=O)[C@]1(C#N)CC(=O)N([C@H](C)[C@@H](O)c2ccccc2)[C@@H]1c1ccccc1,-,0,-,-,-,-
COc1cccc(-c2nc(CS(=O)(=O)CC(=O)Nc3c(C)cc(C)cc3C)c(C)o2)c1,0,-62,0,0,0,0
Cc1nc(S(=O)(=O)Cc2ccc(Cl)cc2)nc2c1CCC2,0,?,0,0,0,0
O=C(Nc1nc(-c2ccc(S(=O)(=O)N3CCCC3)cc2)cs1)c1ccco1,0,-65,?,?,?,0
O=C(Nc1cccc(C(F)(F)F)c1)NC1CCCCC1,?,0,-,0,0,4µM
COc1cccc(-c2cc3nc4c(c(NCC(C)(C)CN(C)C)n3n2)CCCC4)c1,0,-69,?,0,?,?
O=S(=O)(NCCC(c1ccc(F)cc1)c1ccco1)c1ccccc1 (configuration not stated),0,?,0,4.5µM,0,0
COc1ccc(/C(C)=N/NC(=O)c2cccc(S(=O)(=O)N3CCCC3)c2)c(O)c1,?,-90,5.6µM,0,?,?
CCc1ccc(C(C)NC(=O)C2(C)CC2(Br)Br)cc1 (configuration not stated),0,0,0,0,0,?
COc1cccc([C@H]2Oc3ccc(OC)cc3/C(=N\O[C@H](C)c3cn([C@H](CO)Cc4ccccc4)nn3)[C@@H]2O)c1,-,-,-,-,0,-
O=C(CCCn1c(=S)[nH]c2cc3c(cc2c1=O)OCO3)N1CCN(c2ccc(Cl)cc2)CC1,-,-86,-,?,?,?
O=S(=O)(NCCC1=CCCCC1)c1ccc(Br)cc1,0,-73.4,0,0,0,?
CC(C)(C)c1ccc(C(=O)Nc2onc3c2CCCC3)cc1,0,-74.7,0,0,?,?
COc1ccc(/C=N\NC(=O)c2cccc(F)c2)cc1COc1ccccc1,0,-86,0,0,?,0
COc1ccc(CN2CCN(Cc3cc(=O)oc4cc(C)ccc34)CC2)c(OC)c1OC,0,0,0,0,14µM,0
Cc1onc(-c2ccccc2)c1C(=O)Nc1ncc([N+](=O)[O-])s1,?,-96,?,?,?,?
CNC(=O)C[C@H](C(=O)O)c1ccc(OC(C)C)cc1,-,-,-,-,0,-
C=CC[n+]1c(-c2ccc(C)cc2)csc1Nc1ccc(NC(C)=O)cc1,-,-88,-,?,6.5µM,2.3µM
CC(=O)c1ccccc1OCC(O)CNC1CCCC1 (configuration not stated),-,0,-,0,-,-
C/C(=C\C(=O)c1c(O)cc(C)oc1=O)N(C)C,0,0,0,0,0,0
CNC(=S)N/N=C/c1ccc(N(C)C)cc1,0,0,0,0,0,0
CCC(=O)N1CCc2cc(Br)cc(S(=O)(=O)NC3CCN(Cc4ccccc4)CC3)c21,0,?,0,0,?,2.2µM
SMILES,Vaccinia Venus,HCMV antiviral,VACV mCherry inh,FMDV antiviral,MARV entry inh,Lassa entry inh
CCOc1ccccc1-c1cc(C(=O)N/N=C/c2ccc(O)c(OC)c2)c2ccccc2n1,0,0,13µM,?,?,7.1µM
Cn1cc(SCC(=O)N2CCOCC2)c2ccccc21,0,0,0,0,-,-
Oc1ccc(Cl)cc1-c1cc(-c2ccccc2Cl)[nH]n1,-,0,-,0,0,0
COc1cc(/C(C)=N\NC(N)=S)cc(OC)c1OC,0,0,?,0,0,0
COC(=O)c1ccc(C(=O)OC)c(NC(=O)c2cc3nc(-c4ccc(C)cc4)cc(C(F)(F)F)n3n2)c1,0,0,0,0,?,0
Fc1ccc(CN2CCN(c3ncnc4scc(-c5ccc(F)cc5)c34)CC2)cc1,-,-86,-,?,-,-
COc1cc(OC)c(OC)cc1/C=C/c1ccc2ccccc2[n+]1C,0,-,0,-,-,-
CSc1nnc(NC(=O)c2nc(S(=O)(=O)Cc3ccccc3F)ncc2Cl)s1,0,-96.1,0,7.08µM,?,?
COCC=CC1=CC2=CC(=O)C(C)(OC(=O)c3cnc4ccccc4n3)C(=O)C2=CN1Cc1ccc(OC)cc1 (configuration not stated),-,-,-,-,0,-
CC(=O)c1ccc(NC(=O)c2ccc(-c3nc(CSc4ccccc4)c(C)o3)cc2)cc1,?,-76.5,0,?,-,0
COC(=O)C1=C(C(=O)OC)[C@@H]2N(C)c3ccccc3[C@@]23C[C@@H](C(=O)OC)N(C(=O)NC(C)(C)C)C3=N1,-,-,-,-,0,?
CCOc1ccccc1/C=N/NC(=O)c1c(C)nc2ccc(Br)cn12,-,0,-,?,-,-
Cc1cc2c(c(=O)n1Cc1ccccc1)[C@H]1O[C@](c3ccsc3)(Cc3cc(C#N)ccc31)O2,-,-,-,-,0,-
Cc1cc(N2CCN(S(=O)(=O)c3ccccc3)CC2)c2ccccc2n1,?,-88.2,?,?,?,0
O=C(COC(=O)c1ccccc1C(=O)c1ccc(Cl)c([N+](=O)[O-])c1)NC1CCCCCC1,-,-,-,?,4.11µM,18.3µM
Cc1ccccc1NC(=O)c1ccc2nc(Cc3ccccc3)oc2c1,0,0,0,0,-,0
CCOC(=O)N1CCC(NC(=O)C2CCCN(Cc3nc(-c4cccc(Cl)c4)oc3C)C2)CC1 (configuration not stated),?,-67,?,14µM,-,-
Cc1ccc(C2=NCC(C)n3nc4cc(C(F)(F)F)ccc4c32)cc1 (configuration not stated),-,0,-,-,-,-
C=CCn1c(O)c(C(CC)=Nc2ccc3c(c2)CCC3)c(=O)[nH]c1=O,0,0,0,?,0,0.89µM
COCc1cc(=O)n2[nH]c(C)c(-c3ccc(Cl)cc3)c2n1,?,0,10µM,?,-,-
Clc1ccc2c(c1)C(c1ccccc1Cl)=NCc1nncn1-2,0,0,0,0,0,0
C=COC(=O)NC1CCc2cc(OC)c(OC)c(OC)c2-c2ccc(SC)c(=O)cc21 (configuration not stated),?,?,0,0,0,?
CSc1nsc(N/N=C/c2ccccc2)c1C#N,0,0,0,0,0,0
COc1ccc2c(c1)c(C(C)=O)c(C)n2CCc1ccccc1,-,-91.5,-,14.1µM,-,-
CCOC(=O)c1sc(NC(=O)c2ccc(S(=O)(=O)N(C)C)cc2)cc1C,-,-87,-,?,0,0
CC1CCN(C(=O)c2ccc([N+](=O)[O-])o2)CC1,0,0,0,0,0,0
Cc1ccc2[nH]c3c(c2c1)CCC[C@H]3C(N)=O,-,-,-,-,0,-
CN1OC(C)(CC(=O)Nc2ccccc2)N=C1c1ccccc1 (configuration not stated),-,0,-,-,-,-
CCc1ccc(NC(=O)CSc2nccn2-c2cccc(C)c2C)cc1,0,0,0,0,-,?
